USP30 block = inhibitors of human USP30 deubiquitinase; purified USP30, Ub-rhodamine cleavage fluorescence; inhibition, % at 25 µM; 5.3% of 47,000 active; Ubiquitin carboxyl-terminal hydrolase 30 (Homo sapiens), Q70CQ3
Target sequence (Q70CQ3 whole entry, looked up): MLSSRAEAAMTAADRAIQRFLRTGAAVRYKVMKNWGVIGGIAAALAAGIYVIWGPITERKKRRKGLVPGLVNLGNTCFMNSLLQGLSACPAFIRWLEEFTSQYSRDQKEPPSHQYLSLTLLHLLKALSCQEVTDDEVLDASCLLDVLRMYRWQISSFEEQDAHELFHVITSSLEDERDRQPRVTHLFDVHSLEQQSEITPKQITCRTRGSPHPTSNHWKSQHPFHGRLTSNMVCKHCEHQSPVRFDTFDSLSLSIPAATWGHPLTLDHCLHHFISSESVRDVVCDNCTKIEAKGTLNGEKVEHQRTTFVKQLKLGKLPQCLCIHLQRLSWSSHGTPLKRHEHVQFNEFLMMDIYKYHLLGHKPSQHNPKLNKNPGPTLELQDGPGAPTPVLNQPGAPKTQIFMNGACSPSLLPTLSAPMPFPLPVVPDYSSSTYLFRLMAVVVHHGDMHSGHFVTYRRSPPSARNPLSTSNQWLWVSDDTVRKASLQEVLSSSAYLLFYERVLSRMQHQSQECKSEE
USP17 block = inhibitors of human USP17 deubiquitinase; AID 1645855, 2021; 6.5% of 47,000 active; inhibition, % at 50 µM; purified USP17, Ub-rhodamine cleavage fluorescence, 3 h
USP8 inh = inhibitors of human USP8 deubiquitinase. Ubiquitin carboxyl-terminal hydrolase 8 (Homo sapiens), P40818. purified USP8, Ub-rhodamine cleavage fluorescence, 30 min. inhibition, % at 20 µM. 4.2% of 47,000 active. AID 1645853, 2021
* hit, by the source's call; nt = not tested or not shown. The list is not random: actives were taken first. Their share in the collection is about 12%. Cut-off read from the data, not from the text of the source: active = inhibition above about 30%; inactive = the rest.

SMILES	USP30 block	USP17 block	USP8 inh
COc1ccc(OC)c(-c2cn3ccn(-c4ccc(F)c(Cl)c4)c(=O)c3n2)c1	19	39*	94*
CC(C)Cc1ccc(-c2cc3nc(NCc4ccco4)ccn3n2)cc1	-26	-1	13
O=C(Nc1cccc2cccnc12)c1nn(C2CCS(=O)(=O)C2)c2c1CCCC2 (stereo unspecified)	2	18	5
COc1ccccc1CNC(=O)C1c2ccccc2CC(=O)N1C(C)C (stereo unspecified)	-3	3	4
CCn1c(COc2cccc(C(F)(F)F)c2)nnc1SCc1ccc(Cl)cc1	58*	36*	11
NS(=O)(=O)c1ccc(NC(=O)COC(=O)c2sc3cc(F)ccc3c2Cl)cc1	41*	23	37*
O=C(Cc1ccc(-n2c(=O)c3ccccc3n(Cc3cccc(F)c3)c2=O)cc1)NC1CCCC1	-25	-1	21
O=c1oc2ccccc2c(NCc2ccc3c(c2)OCO3)c1CN1CCCC1	12	31*	0
Cc1ccc(-c2ncc(C(=O)NC(C)c3ccccn3)c(-c3ccncc3)n2)cc1 (stereo unspecified)	-141	-42	6
CCc1ccc(NC(=O)CN2CCN(c3nc4ccccc4s3)CC2)cc1	-2	-7	-3
Fc1ccc(-c2nc(C3CC3)ncc2-c2nnnn2-c2ccccc2)cc1F	30*	15	23
Fc1ccc(-c2cnc(NCc3ccc(Cl)cc3)nc2)cc1	5	8	17
CCCc1ncc(-c2c[nH]c3ccccc23)o1	-10	-28	-12
c1ccc(-c2nc(CSc3nnc(C4CC4)n3-c3ccccc3)cs2)cc1	9	6	-9
O=C(Nc1ccccc1Cl)c1cnc2sc3c(n2c1=O)CCCC3	25	12	0
Cc1cccc(N2CCN(C(=O)c3noc4c3CCc3sccc3-4)CC2)c1C	4	-8	1
CC1=C(O)C(=O)C(C2=C(O)C(=O)C(C)=C(O)C2=O)=C(O)C1=O	-26	-55	-1
CC(C)c1cc(C(=O)N2CCCC2c2cc(C(C)C)no2)on1 (stereo unspecified)	-12	-6	-6
CN1CCN(c2cc(-c3ccncc3)nc(-c3ccccn3)n2)CC1	-18	-10	-13
C#CCNC(=O)CC[C@H]1CNC(=O)[C@@H]2[C@@H](CCN2C2CCCCC2)N1C	32*	-42	42*
COc1ccc(C2CC(=O)C3=C(C2)Nc2ccccc2N(C(=O)C2CC2)C3c2cccc(F)c2)cc1 (stereo unspecified)	26	-9	-4
O=C(COc1ncnc2cc([N+](=O)[O-])ccc12)NCc1ccc2c(c1)OCO2	1	29	66*
COc1ccc(-n2nnc(C(=O)NCc3ccc(F)cc3F)n2)cc1	-2	-3	0
CCn1cc(S(=O)(=O)N2CC[C@H](c3ccccc3)[C@H]3NCCCC[C@H]32)cn1	-11	-8	1
Cc1ccc(Cl)cc1N(Cc1ccc(C(=O)N2CCOCC2)cc1)S(=O)(=O)c1ccccc1	50*	nt	17
SMILES	USP30 block	USP17 block	USP8 inh
CCn1c(CCNC(=O)c2ccc(Cl)cc2)nc2cccnc21	-392	-101	-30
Cc1cccc(OCCC(=O)NCc2ccc(S(N)(=O)=O)cc2)c1	3	7	0
Cc1nnc2ccc(-c3cccc(NC(=O)c4ccccc4F)c3)nn12	18	0	2
CCOc1ccccc1NC(=O)CN1CCCN(Cc2ccc(Cl)cc2)S1(=O)=O	26	11	5
COc1ccc(NCc2cc(=O)n3[nH]c(NCc4ccc(C(C)C)cc4)nc3n2)cc1	16	56*	-41
COc1cc2c(=O)n(CCC(=O)NCc3ccco3)c(=O)n(CC(=O)Nc3c(C)cccc3C)c2cc1OC	30*	61*	38*
Cc1cc2nc(SCC(=O)c3ccc(O)cc3)[nH]c2cc1C	27	49*	28
O=C1CCCN1Cc1ncn2c1CN(S(=O)(=O)c1ccccc1)CCC2	-1	-21	-58
O=C(c1n[nH]c2c1CCCC2)N1CCn2c(nnc2-c2ccccc2)C1	-3	-4	-4
Cc1ccc(/C=C/c2nc(Cn3cnc(S(=O)(=O)N4CCCCC4)c3)no2)cc1	-51	-7	-3
COc1cccc(C2c3[nH]c4ccccc4c3C[C@@H]3C(=O)N(CCCN4CCOCC4)CC(=O)N23)c1 (stereo partly specified)	37*	-17	-27
O=C(NCCCN1CCCC1)c1ccc(CS(=O)(=O)c2ccc(Br)cc2)o1	-24	40*	-3
CCN1CCN(c2nc3ncn(CC(=O)Nc4ccc(C)cc4C)c(=O)c3s2)CC1	3	4	-1
Cc1ccc(CNC(=O)Cc2nnc(-c3ccc4ncccc4c3)o2)cc1	-115	31*	29
O=S(=O)(Nc1cccn2cnnc12)c1ccc2c(c1)OCCO2	-160	-47	-14
COC1C(CO)O[C@@H](O[C@H](C[C@@]2(C)[C@H](C)CCC(=O)[C@@H]2C)/C(C)=C/Cc2c(O)c(Cl)c(C)c(C=O)c2O)C(O)C1O (stereo partly specified)	27	11	2
CCCC(=O)Nc1ccc2c(c1)nc(CCN1CCN(C)CC1)n2C	0	7	3
O=C(c1ccc(-n2cccn2)nc1)N1CCSCC1	-1	-11	-9
O=C1c2ccccc2C2c3[nH]c4ccccc4c3C(c3ccc(Cl)cc3)CN12 (stereo unspecified)	-38	-11	-1
COc1cc(NC(=O)c2ccc3c(c2)OCO3)ccc1-c1cc2ccccc2oc1=O	-19	47*	69*
CCN(c1ccc(NC(=O)CSc2nccc(=O)[nH]2)cc1)C(C)C	-12	12	59*
C1=CCC(CN(CCCn2ccnc2)Cc2cnc[nH]2)CC1 (stereo unspecified)	6	0	32*
Nc1nonc1-c1nc2ccccc2n1Cc1cc2c(cc1Br)OCO2	-9	-28	-212
COc1ccc(NC(=O)C(C)Oc2ccc(Cl)cc2)cc1S(=O)(=O)N1CCCCC1 (stereo unspecified)	12	5	-9
O=C(NCc1ccc(F)cc1)N1CCC(Nc2cccnc2)C1 (stereo unspecified)	-344	-30	35*
SMILES	USP30 block	USP17 block	USP8 inh
O=C(c1ccc(Cl)cc1)N1CCCn2nnc(CN3CCCCC3)c2C1	15	-7	-56
O=C(c1ccccc1F)N1CCCC(c2nnc3ccccn23)C1 (stereo unspecified)	0	0	6
Cc1cccc(NC(=O)c2cccn2Cc2noc(C3CC3)n2)c1	7	-7	5
CCc1noc(-c2c(C)[nH]c(C)c2S(=O)(=O)NCc2ccccc2)n1	-28	-12	-11
O=C(Nc1ccnn1Cc1ccccc1)c1cc(=O)c2ccccc2o1	3	-7	0
COc1ccc(-c2nc(-c3ccccc3)[nH]c2S(=O)(=O)CC(=O)Nc2ccc(F)cc2)cc1	22	36*	24
Cc1ccc2nc(NC(=O)/C=C/c3ccc4c(c3)OCO4)sc2c1	27	19	36*
Cc1ccc2cc3c(nc2c1)OC(=O)N(Cc1ccco1)C3	-4	6	-7
O=C(Nc1ccccc1N1CCOCC1)C1Cc2ccccc2CN1S(=O)(=O)c1ccccc1F (stereo unspecified)	-35	20	31*
CCN1CCc2nc3ccccc3c(C(=O)Nc3ccc(F)cc3)c2C1	-246	-69	-24
O=C(COc1ccc(Br)cc1)Oc1ccc(-n2cnnn2)cc1	-18	-6	11
Cc1ccc(-c2nc3c(c(=O)c4ccccc4n3C)c(=O)n2C2CCCCC2)cc1	-145	-26	18

Bioassay records: PubChem, Buhrlage Lab, Dana-Farber Cancer Institute and Novartis Institutes for BioMedical Research (Cambridge, Mass)
